Experimental data as given in PubChem BioAssay (NCI).
The panel holds about 83,000 compounds, 20% with a hit somewhere; the sample as a whole holds those more often.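 Method: cells in 96-well plates; compound added at one concentration; 48 h incubation; percent growth measured; values under 10 scored active.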 Values without a mark were called inactive. The source made the active and inactive calls.

Legend:
Test in all cases: NCI-60 one-dose screen, 48 h (100 = growth as untreated, 0 = no growth, -100 = all killed)
Settings in all cases: 10 µM unless noted
T-47D breast = tested on: T-47D breast
BT-549 breast = tested on: BT-549 breast
MDA-MB-435 melanoma = tested on: MDA-MB-435 melanoma
SW-620 colon = tested on: SW-620 colon
MCF7 breast = tested on: MCF7 breast
HCT-116 colon = tested on: HCT-116 colon
HCC-2998 colon = tested on: HCC-2998 colon
KM12 colon = tested on: KM12 colon

SMILES | growth (T-47D breast) | growth (BT-549 breast) | growth (MDA-MB-435 melanoma) | growth (SW-620 colon) | growth (MCF7 breast) | growth (HCT-116 colon) | growth (HCC-2998 colon) | growth (KM12 colon)
CCCCCCNC(=O)Oc1ccc(/C(=C(\C)c2ccc(Cl)cc2)c2ccc(OCCN(CC)CC)cc2)cc1 | 39.7% | 82.7% | 65% | 18.2% | 24.6% | 29.6% | 78.7% | 44.6%
O=C1c2cccc3cccc(c23)C(=O)N1N1C(=O)c2cccc3c(NC4CCCCC4)ccc(c23)C1=O | 88.4% | 97.8% | 102% | 98.7% | 88.8% | 98.9% | 108% | 99.5%
c1ccc(-c2nc3nonc3nc2-c2ccccc2)cc1 | 61.6% | 56.2% | 43.1% | 82.3% | 60.9% | 62.5% | 95.4% | 74.4%
CC(=O)CC[C@H]1C(=O)N[C@@H](C(C)C)C(=O)N[C@@H](Cc2cc(O)cc(F)c2)C(=O)N2CCC[C@H](N2)C(=O)O[C@H](/C(C)=C/C=C/C(=O)OC(C)(C)C)C/C=C/C=C/[C@H](O)[C@H](C)[C@H]1O | 55% | 39.6% | 43% | 25.4% | 48.2% | 26.6% | 51.8% | 34.1%
C/C=C(\C)C(=O)N[C@H]1[C@@H](OC(C)=O)C[C@]2(C)C3CC[C@@]4(C)C(CC[C@@H]4C(C)N(C)C)C3CCC2[C@H]1O (stereo partly drawn) | 60.6% | 63.4% | 1.82% (active) | 63.9% | 61.9% | 30.7% | 69.2% | 45.6%
COc1cccc(OC)c1C(=O)N[C@@H]1C(=O)N2[C@@H]1SC(C)(C)[C@@H]2C(=O)O | 98.3% | 95.4% | 105% | 107% | 98% | 97.9% | 105% | 107%
CCCCCCNC(=O)Oc1ccc(/C(=C(\C)c2ccc(Cl)cc2)c2ccc(OCCCN(C)C)cc2)cc1 | 61.1% | 90.6% | 72.4% | 87.9% | 25.2% | 36.9% | 82.3% | 59.6%
O=C(Cc1ccc2c(c1)OCCO2)Nc1nc2ccc(F)cc2s1 | 93.6% | 89.6% | 104% | 104% | 92.2% | 101% | 122% | 108%
COc1cc(-c2nc3sccn3c2-c2ccnc(NCCCNS(=O)(=O)c3ccc(F)cc3)n2)ccc1F | 15.5% | 42.8% | 65.8% | 106% | 76.1% | 58.1% | 95.5% | 74.2%
COc1ccc(C(=O)N=Nc2c(O)n(C)c3ccccc23)cc1 | 61.9% | 103% | 103% | 97.3% | 61.3% | 99.7% | 117% | 95.5%
COc1ccc(/C=N/Nc2cc(=O)[nH]c3ccc(C)cc23)cc1 | 70.7% | 88.3% | 102% | 96.8% | 78.1% | 83.1% | 99.2% | 105%
COc1cc(C(=O)/C=C/c2ccc(OCCCCCC[P+](c3ccccc3)(c3ccccc3)c3ccccc3)cc2)cc(OC)c1OC | -21.5% (active) | -47.6% (active) | -58.9% (active) | -80.4% (active) | -68.1% (active) | -77.3% (active) | -20.3% (active) | -86.8% (active)
COc1ccc(C(=O)/C=C/c2sc(Cl)nc2Cl)cc1 | 59% | -4.31% (active) | 15.7% | 18.6% | -7.05% (active) | 17.7% | -36% (active) | 39%
c1ccc2cc(C[n+]3ccn(CCCCCCCCCCCCn4cc[n+](Cc5ccc6ccccc6c5)c4)c3)ccc2c1 | -53.1% (active) | -82.8% (active) | -97.1% (active) | -55.7% (active) | -70.5% (active) | -61.8% (active) | -83.4% (active) | -86.9% (active)
COc1ccc(/C=N/Nc2cc(=O)[nH]c3ccc(Cl)cc23)cc1 | 42.4% | 32.1% | 43.2% | 37.9% | 35.2% | 8.92% (active) | 88.8% | 46.6%
COc1cc(/C=C2\C(=O)Nc3ccc(Br)cc32)cc(OC)c1OC | 53.2% | 58.3% | 21.2% | 36.1% | 24.2% | 37.3% | 67.6% | 47.8%
